Values without a mark were called inactive.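 How the source made its calls: active = log2 fold change beyond 2 SD from the library mean after excluding viability outliers; inactive = within 2 SD.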
Molecular target: PARP1 L713F-nLuc biosensor (HCT116) (UniProt P09874)
Assay: PARP1 L713F-nLuc/akaLuc ratio relative to DMSO control (biosensor stabilization) (fold change); higher = more PARP1 biosensor stabilization (target engagement / stabilizer), active = hit call of the paper
Conditions: stock concentration (mM; final µM = stock mM x 1): 10; 24 h

Sequence of PARP1 L713F-nLuc biosensor (HCT116) (P09874 whole entry L713F, looked up): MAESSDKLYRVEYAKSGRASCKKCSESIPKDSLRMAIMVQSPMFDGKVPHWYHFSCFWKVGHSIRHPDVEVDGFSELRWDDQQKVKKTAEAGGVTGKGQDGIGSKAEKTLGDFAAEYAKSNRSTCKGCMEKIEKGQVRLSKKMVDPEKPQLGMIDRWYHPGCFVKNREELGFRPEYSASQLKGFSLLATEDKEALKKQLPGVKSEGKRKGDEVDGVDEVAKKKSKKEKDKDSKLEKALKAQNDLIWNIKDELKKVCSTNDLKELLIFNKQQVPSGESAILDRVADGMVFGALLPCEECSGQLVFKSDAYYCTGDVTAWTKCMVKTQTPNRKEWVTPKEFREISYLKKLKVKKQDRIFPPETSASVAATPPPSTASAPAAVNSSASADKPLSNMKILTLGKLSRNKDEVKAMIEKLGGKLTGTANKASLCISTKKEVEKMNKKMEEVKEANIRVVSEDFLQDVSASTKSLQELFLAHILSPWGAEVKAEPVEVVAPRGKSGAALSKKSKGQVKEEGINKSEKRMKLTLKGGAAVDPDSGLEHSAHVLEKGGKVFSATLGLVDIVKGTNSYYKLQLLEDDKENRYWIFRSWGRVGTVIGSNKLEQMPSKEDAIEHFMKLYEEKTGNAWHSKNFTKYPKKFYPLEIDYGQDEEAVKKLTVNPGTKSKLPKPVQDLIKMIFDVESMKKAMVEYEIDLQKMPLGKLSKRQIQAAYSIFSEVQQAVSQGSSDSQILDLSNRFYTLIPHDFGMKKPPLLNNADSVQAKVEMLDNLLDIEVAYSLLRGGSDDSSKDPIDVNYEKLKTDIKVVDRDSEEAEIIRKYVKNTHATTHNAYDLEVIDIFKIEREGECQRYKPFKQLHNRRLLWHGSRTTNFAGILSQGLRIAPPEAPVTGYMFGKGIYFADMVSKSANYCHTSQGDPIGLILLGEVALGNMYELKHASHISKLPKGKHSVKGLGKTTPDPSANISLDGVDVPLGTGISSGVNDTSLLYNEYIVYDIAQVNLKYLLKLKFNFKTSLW

Row | SMILES | PARP1 L713F-nLuc/akaLuc ratio
1 | CCCCOc1ccc(CC(=O)NO)cc1 [Bufexamac] | 1.03
2 | CCCc1cc(C)[nH]c(=O)c1CNC(=O)c1cc(-c2ccc(N3CCN(C(C)C)CC3)nc2)cc2c1cnn2C(C)C | 0.862
3 | N#Cc1c[nH]c2ccc(-c3ccc(-c4c(O)cccc4O)cc3)cc12 | 0.933
4 | Nc1nc(N)c2nc(-c3cccc(O)c3)c(-c3cccc(O)c3)nc2n1 | 1.46
5 | O=c1ccoc2cc(O)cc(O)c12 [5,7-Dihydroxychromone] | 1.02
6 | O=C1COc2c(CCNCCN(C(=O)CCNCCc3ccc(Cl)c(Cl)c3)C3CCCCC3)ccc(O)c2N1 | 1.16
7 | CC(C)N(CCC(=O)c1ccc2ccccc2c1)Cc1ccccc1 | 0.841
